Inconclusive results are not listed. Calls of active or inactive are those of the source. Unless noted, no rule for the calls is given here.
Tests used:
[1] = MDA-MB-436 breast carcinoma cell growth inhibition, synergistic combos for chromothripsis tumors, BGB or cisplatin combos (AID 1671458); settings: MDA-MB-436 breast carcinoma growth inhibition, drug combinations, stronger effect = higher value;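 also: cells exposed for 96 hours; 0% = vehicle DMSO and 100% = killing by high DMSO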
[2] = growth inhibition of BT084 medulloblastoma cells, cell-based, ICGC_MB145, cisplatin and BGB IC40 combos (AID 1671461; in the data active = inhibition above about 80%;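 also: cells exposed to drugs for 96 hours; 0% = vehicle DMSO and 100% = high DMSO full killing control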); settings: drug combinations, stronger effect = higher value
[3] = growth inhibition of RCMB18 medulloblastoma cells, cell-based, cisplatin and BGB IC40 combos (AID 1671462; in the data active = inhibition above about 80%;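 also: cells exposed to compound for four days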); settings: stronger effect = higher value
[4] = growth inhibition of CRL1545 osteosarcoma cells, cell-based, cisplatin and BGB IC20 combos (AID 1671464; in the data active = inhibition above about 80%;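 also: cells exposed to compound for 96 hours before readout; 0% = vehicle DMSO and 100% = high DMSO killing control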); settings: stronger effect = higher value
[5] = reducers of polyQ inclusions in PC12 cells, cell-based, NGF-treated PC12, GFPQ80 (AID 1614); settings: PC12 NGF-treated GFP-polyQ80 inclusion reduction;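 also: lower means fewer inclusions and 0 means no inclusions at all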
[6] = circadian clock period modulators, cell-based, LOPAC library, luminescence reporter (AID 2774); settings: circadian reporter cells, at 7 µM, actives lie on both sides;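 also: values are relative to mean of DMSO wells on each plate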
[7] = test system: Hepatitis C virus NS3 helicase; assay: HCV NS3 helicase inhibitors, primary screen, biochemical, fluorescence polarization, LOPAC1280 library (AID 687035; in the data active = inhibition above about 37%); settings: Purified HCV NS3 helicase, Cy5-dT15 ssDNA binding fluorescence polarization; stronger effect = higher value; concentration not given here
[8] = Cy5 fluorescence quenching or enhancement artefacts, artefact control for HCV NS3 helicase inhibitor project, biochemical, LOPAC1280 (AID 687037); settings: Cy5-DNA-NS3h complex fluorescence interference counterscreen
[9] = growth inhibition of DIPG glioma cells, dose response, cell-based, SU-DIPG-XVII, MIPE5.0, CellTiter-Glo, qHTS (AID 1347060; cut-off not given, nearly all actives have AC50 up to about 26 µM); settings: SU-DIPG-XVII viability, CellTiter-Glo ATP luminescence
[10] = growth inhibition of DIPG glioma cells, dose response, cell-based, SU-DIPG-XIII, MIPE4.0, CellTiter-Glo, qHTS (AID 1347061; cut-off not given, nearly all actives have AC50 up to about 37 µM;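 also: cells exposed to compound for 48 hours before readout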); settings: SU-DIPG-XIII viability, CellTiter-Glo ATP luminescence
[11] = growth inhibition of DIPG glioma cells, dose response, cell-based, JHH-DIPG-1, MIPE4.0, CellTiter-Glo, qHTS (AID 1347062; cut-off not given, nearly all actives have AC50 up to about 27 µM;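 as to AC50: cells exposed to compound for two days before readout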); settings: JHH-DIPG-1 viability, CellTiter-Glo ATP luminescence
[12] = growth inhibition of DIPG glioma cells, dose response, cell-based, SU-DIPG-IV, MIPE4.0, CellTiter-Glo, qHTS (AID 1347063; cut-off not given, nearly all actives have AC50 up to about 30 µM;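 also: compound exposure lasted 48 hours before the viability readout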); settings: SU-DIPG-IV viability, CellTiter-Glo ATP luminescence
[13] = SU-DIPG-VI glioma cell viability, MIPE4.0 library, CellTiter-Glo luminescence, qHTS (AID 1347066; cut-off not given, nearly all actives have AC50 up to about 30 µM;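 also: cells exposed to compound for 48 hours before readout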); settings: CellTiter-Glo ATP luminescence
[14] = JHH-DIPG-1 glioma cell viability, MIPE5.0 library, CellTiter-Glo luminescence, qHTS (AID 1347067; cut-off not given, nearly all actives have AC50 up to about 26 µM;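 also: cells exposed to compound for 48 hours before readout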); settings: JHH-DIPG-1 glioma viability, CellTiter-Glo ATP luminescence
[15] = SU-DIPG-XXV glioma cell viability, MIPE5.0 library, qHTS (AID 1347068; cut-off not given, nearly all actives have IC50 up to about 30 µM)
[16] = phospholipid biosynthesis inhibitors in animal cells, primary screen, cell-based, LOPAC library, screen 4 (AID 1347384); settings: phospholipid biosynthesis inhibition screen, at 10 µM
[17] = target: ATP-dependent translocase ABCB1 (Homo sapiens) (UniProt P08183); assay: MDR1 (ABCB1) efflux transporter inhibition, cell-based (AID 377; in the data active = fluorescence slope change above about 50%); settings: MDR1-expressing cells, fluorescent substrate accumulation slope; stronger effect = higher value; concentration not given here
ATP-dependent translocase ABCB1 (Homo sapiens), sequence (P08183 whole entry, looked up): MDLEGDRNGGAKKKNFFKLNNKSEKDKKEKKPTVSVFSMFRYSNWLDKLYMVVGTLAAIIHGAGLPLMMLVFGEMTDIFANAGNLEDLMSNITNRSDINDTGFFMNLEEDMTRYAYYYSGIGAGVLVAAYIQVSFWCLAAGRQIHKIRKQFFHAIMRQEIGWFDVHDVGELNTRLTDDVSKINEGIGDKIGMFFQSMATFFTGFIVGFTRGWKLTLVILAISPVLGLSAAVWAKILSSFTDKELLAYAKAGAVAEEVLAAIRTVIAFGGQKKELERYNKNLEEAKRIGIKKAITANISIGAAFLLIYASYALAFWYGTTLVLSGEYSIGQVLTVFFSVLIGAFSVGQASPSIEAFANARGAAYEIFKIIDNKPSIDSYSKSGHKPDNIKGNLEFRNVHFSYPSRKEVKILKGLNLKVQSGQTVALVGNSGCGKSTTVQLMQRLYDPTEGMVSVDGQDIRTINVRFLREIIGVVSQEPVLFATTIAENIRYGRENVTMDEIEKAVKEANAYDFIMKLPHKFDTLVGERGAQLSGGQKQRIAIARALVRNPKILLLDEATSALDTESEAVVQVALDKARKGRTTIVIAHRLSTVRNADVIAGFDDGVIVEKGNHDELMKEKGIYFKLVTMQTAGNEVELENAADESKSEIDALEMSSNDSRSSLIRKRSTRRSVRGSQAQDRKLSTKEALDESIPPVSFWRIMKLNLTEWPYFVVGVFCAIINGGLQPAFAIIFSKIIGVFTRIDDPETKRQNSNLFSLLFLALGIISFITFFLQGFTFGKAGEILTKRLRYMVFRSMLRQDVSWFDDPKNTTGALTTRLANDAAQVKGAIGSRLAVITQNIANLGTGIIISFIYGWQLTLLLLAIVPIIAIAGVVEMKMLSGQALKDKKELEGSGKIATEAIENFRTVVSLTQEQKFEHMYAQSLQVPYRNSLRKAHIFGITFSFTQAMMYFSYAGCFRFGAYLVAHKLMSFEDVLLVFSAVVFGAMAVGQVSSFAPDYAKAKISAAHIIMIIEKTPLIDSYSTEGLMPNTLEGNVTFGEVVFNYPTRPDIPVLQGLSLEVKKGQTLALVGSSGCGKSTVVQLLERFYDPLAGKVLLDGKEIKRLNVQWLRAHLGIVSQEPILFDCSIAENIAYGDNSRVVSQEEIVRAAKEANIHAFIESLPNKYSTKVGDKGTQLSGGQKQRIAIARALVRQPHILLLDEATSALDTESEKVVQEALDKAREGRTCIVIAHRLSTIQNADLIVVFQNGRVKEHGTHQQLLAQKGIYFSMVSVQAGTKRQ

What does the source list for `O=C1c2c(O)ccc(O)c2C(=O)c2c(NCCNCCO)ccc(NCCNCCO)c21`?
inhibition ([1]; measured here: BGB combination, at 5 µM): 93.8%; inhibition ([1]; measured here: cisplatin combination, at 0.5 µM): 45.8%; inhibition ([1]; measured here: cisplatin combination, at 5 µM): 95.6%; inhibition ([2]; at 0.5 µM): -10.6% (inactive); inhibition ([2]; cisplatin combination, at 0.5 µM): 42.8%; inhibition ([2]; cisplatin combination, at 5 µM): 49.8%; inhibition ([2]; measured here: BGB IC40 combination 0.05 uM, at 0.05 µM): -13%; inhibition ([2]; single agent, at 5 µM): 75.3%; inhibition ([3]; at 0.5 µM): -1.35% (inactive); inhibition ([3]; cisplatin combo, at 5 µM): 70.8%; inhibition ([3]; measured here: BGB IC40 combination, at 0.05 µM): -3.01%; inhibition ([3]; measured here: combination with cisplatin, at 0.5 µM): -18.9%; inhibition ([3]; single agent, at 5 µM): 55.2%; inhibition ([4]; at 0.5 µM): 65.5% (inactive); inhibition ([4]; measured here: with BGB IC20 combination, at 0.5 µM): 74%; inhibition ([4]; measured here: with cisplatin IC20 combination, at 0.5 µM): 61.2%; inhibition ([4]; single agent, at 0.05 µM): 43.2%; inhibition ([4]; single agent, at 5 µM): 99.2%

Which inclusion score [5] does the source give for `NS(=O)(=O)c1cc2c(cc1Cl)NCNS2(=O)=O` here?
Its inclusion score is 2.

And the period change [6]?
Its period change is 0.06 h (inactive).

And the inhibition [7]?
Its inhibition is -1% (inactive).

And the fluorescence ratio (interference) [8]?
The fluorescence ratio (interference) was 1 (inactive).

And the outcome [9]?
The outcome was “inactive”.

What about the outcome [10] of the same compound?
Its outcome is “inactive”.

What about the outcome [11] of the same compound?
Its outcome is “inactive”.

And the outcome [12]?
Its outcome is “inactive”.

What about the outcome [13] of the same compound?
The outcome was “inactive”.

What about the outcome [14] of the same compound?
Its outcome is “inactive”.

What about the outcome [15] of the same compound?
The outcome was “inactive”.

What about the outcome [16] of the same compound?
The outcome was “inactive”.

For `COCCOC(=O)C1=C(C)NC(C)=C(C(=O)OC(C)C)C1c1cccc([N+](=O)[O-])c1` (stereo unspecified), which period change [6] is on record?
The period change was 0.19 h (inactive).

What about the inhibition [7] of the same compound?
Its inhibition is -4% (inactive).

And the fluorescence ratio (interference) [8]?
The fluorescence ratio (interference) was 0.9 (inactive).

And the outcome [16]?
The outcome was “inactive”.

Which fluorescence slope change [17] does the source give for `COc1ccc(Cl)cc1C(=O)NCCc1ccc(S(=O)(=O)NC(=O)NC2CCCCC2)cc1` here?
Its fluorescence slope change is 105% (active).

What about the inclusion score [5] of the same compound?
The inclusion score was 2.

And the period change [6]?
The period change was 0.16 h (inactive).

What about the inhibition [7] of the same compound?
The inhibition was 1% (inactive).

And the fluorescence ratio (interference) [8]?
The fluorescence ratio (interference) was 1 (inactive).

What about the outcome [16] of the same compound?
Its outcome is “inactive”.

What does the source list for `CC(C)C(=O)Nc1ccc([N+](=O)[O-])c(C(F)(F)F)c1`?
fluorescence slope change [17]: 60.9% (active); period change [6]: -0.165 h (inactive); inhibition [7]: -1% (inactive); fluorescence ratio (interference) [8]: 1 (inactive); outcome [9]: inactive; outcome [10]: inactive; AC50 [11]: 18.7 µM (active); outcome [13]: inactive; outcome [14]: inactive; outcome [15]: inactive; outcome [16]: inactive

What does the source list for `CN=C(NC#N)NCCSCc1nc[nH]c1C`?
inclusion score [5]: 2; period change [6]: 0.115 h (inactive); inhibition [7]: 0% (inactive); fluorescence ratio (interference) [8]: 1 (inactive); outcome [16]: inactive

With `CCCCNc1cc(C(=O)O)cc(S(N)(=O)=O)c1Oc1ccccc1` as the compound, how does the fluorescence slope change [17] read?
Its fluorescence slope change is 105% (active).

And the inclusion score [5]?
The inclusion score was 2.

And the period change [6]?
Its period change is 0.11 h (inactive).

And the inhibition [7]?
Its inhibition is -3% (inactive).

And the fluorescence ratio (interference) [8]?
Its fluorescence ratio (interference) is 0.9 (inactive).

And the outcome [9]?
Its outcome is “inactive”.

And the outcome [10]?
The outcome was “inactive”.

And the outcome [11]?
The outcome was “inactive”.

And the outcome [12]?
Its outcome is “inactive”.

What about the outcome [13] of the same compound?
Its outcome is “inactive”.

What about the outcome [14] of the same compound?
Its outcome is “inactive”.

And the outcome [15]?
The outcome was “inactive”.

What about the outcome [16] of the same compound?
The outcome was “inactive”.

With `NCCc1ccc(O)c(O)c1` as the compound, how does the inclusion score [5] read?
Its inclusion score is 2.

What about the period change [6] of the same compound?
Its period change is -0.01 h (inactive).

What about the inhibition [7] of the same compound?
The inhibition was -4% (inactive).

And the fluorescence ratio (interference) [8]?
Its fluorescence ratio (interference) is 1 (inactive).

What about the outcome [9] of the same compound?
The outcome was “inactive”.

And the outcome [10]?
Its outcome is “inactive”.

And the outcome [12]?
The outcome was “inactive”.

And the outcome [13]?
Its outcome is “inactive”.

And the outcome [14]?
Its outcome is “inactive”.

What about the outcome [15] of the same compound?
Its outcome is “inactive”.

And the outcome [16]?
Its outcome is “inactive”.

Which inclusion score [5] does the source give for `CC(=O)CC(c1ccccc1)c1c(O)c2ccccc2oc1=O` (stereo unspecified) here?
The inclusion score was 2.

And the outcome [9]?
Its outcome is “inactive”.

What about the outcome [10] of the same compound?
Its outcome is “inactive”.

What about the outcome [12] of the same compound?
Its outcome is “inactive”.

What about the outcome [13] of the same compound?
Its outcome is “inactive”.

And the outcome [14]?
Its outcome is “inactive”.

And the outcome [15]?
Its outcome is “inactive”.

For `CCOC(=O)C1=C(C)NC(C)=C(C(=O)OC)C1c1cccc([N+](=O)[O-])c1` (stereo unspecified), which period change [6] is on record?
The period change was 0.21 h (inactive).

And the inhibition [7]?
The inhibition was -2% (inactive).

And the fluorescence ratio (interference) [8]?
Its fluorescence ratio (interference) is 0.9 (inactive).

And the outcome [16]?
The outcome was “inactive”.

— PubChem BioAssay
